Bioassay records (PubChem)
In the library only some 11% were active in any assay of this set; here they are far more common.
USP17 block = human USP17-like deubiquitinase inhibition; A8MUK1; purified USP17, Ub-rhodamine cleavage fluorescence, 3 h; inhibition, % at 50 µM; actives 6.5% (n = 47,000); AID 1645855
Target sequence (A8MUK1 whole entry, looked up): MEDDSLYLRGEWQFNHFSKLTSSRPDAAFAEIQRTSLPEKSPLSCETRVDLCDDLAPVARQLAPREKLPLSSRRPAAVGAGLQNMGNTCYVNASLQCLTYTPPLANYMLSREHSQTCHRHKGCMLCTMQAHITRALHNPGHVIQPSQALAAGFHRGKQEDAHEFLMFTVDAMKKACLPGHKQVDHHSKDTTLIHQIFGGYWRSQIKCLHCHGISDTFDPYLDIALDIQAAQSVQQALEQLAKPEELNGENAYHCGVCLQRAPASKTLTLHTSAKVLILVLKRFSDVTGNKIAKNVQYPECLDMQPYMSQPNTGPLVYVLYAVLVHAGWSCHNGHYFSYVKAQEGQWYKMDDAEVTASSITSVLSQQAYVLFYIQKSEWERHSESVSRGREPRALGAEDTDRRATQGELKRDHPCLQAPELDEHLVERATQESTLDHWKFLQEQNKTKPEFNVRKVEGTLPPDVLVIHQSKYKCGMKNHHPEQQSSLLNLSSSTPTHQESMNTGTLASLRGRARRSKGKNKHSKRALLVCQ
USP30 inh = human USP30 deubiquitinase inhibition; inhibition, % at 25 µM; Q70CQ3; actives 5.3% (n = 47,000); purified USP30, Ub-rhodamine cleavage fluorescence; AID 1645860
USP28 inh = human USP28 deubiquitinase inhibition; Q96RU2; purified USP28, Ub-rhodamine cleavage fluorescence, 30 min; AID 1645857; actives 3% (n = 47,000); inhibition, % at 25 µM
An asterisk follows results filed as active; i = inactive; · = no result given. Cut-off read from the data, not from the text of the source: active = inhibition above about 30%; inactive = the rest.

SMILES	USP17 block	USP30 inh	USP28 inh
Cc1c(C(=O)N2CC(c3nc4ccccc4[nH]3)C2)cnn1-c1ccccc1	-3.4	-9.1	-10.3
O=C(CSc1n[nH]c(-c2ccncc2)n1)NC1CCCCC1	·	-5.1	0.2
Cc1ccc(C(C)C)c(OCC(=O)Nc2ccc(S(=O)(=O)Nc3cc(C)nc(C)n3)cc2)c1	8.9	0.8	2.3
CCN1[C@H]2CCN(C(=O)c3ccc(OC)cc3)CC[C@@H]2Oc2ccccc2S1(=O)=O	-0.7	22.4	2.3
CCCCNC(=O)C1Sc2nnc(-c3ccccc3)n2NC1c1ccccc1 (configuration not stated)	1.1	50.5*	5.8
CCCc1cc(C2CCCN2C(=O)c2cc(-c3ccccc3)on2)no1 (configuration not stated)	9.4	20.1	11.8
O=c1[nH]c(-c2ccccn2)nc2c1CCN(Cc1cnn(-c3ccccc3)c1)C2	55.3*	19.5	-11.5
Cc1ccc2c(Nc3ccccc3)c(C(=O)N3CCC(C)CC3)cnc2n1	-26.7	-69.8	-31.3
O=C(Cc1noc2ccccc12)N1CCN(c2ccc([N+](=O)[O-])cc2)CC1	-19.4	i	-261.6
O=C(Cn1cc(C(=O)c2ccccc2)c(=O)c2cc(F)ccc21)Nc1ccc2c(c1)OCCO2	-34.2	-103.3	-32.2
O=C(CSc1n[nH]c2nc3ccccc3n12)Nc1ccc2[nH]c(=O)[nH]c2c1	-2.9	-21.7	-3.9
O=C1COc2ccc(NC(=O)N3CCN(c4ccccn4)CC3)cc2N1	·	-17.6	1.5
O=C(Cn1cnc2ccccc21)Nc1ccc2c(c1)CCC2	32.4*	52.6*	26.6
Cc1ccc(OCc2nc3ccccc3n2CC(=O)Nc2ccc(C(F)(F)F)cc2)cc1	18.3	38.2*	-2.4
CC(=O)c1cccc(Nc2c(C(=O)N3CCOCC3)cnc3nc(C)ccc23)c1	-3.5	-21.6	-9.4
COc1cccc(C2c3[nH]c4ccccc4c3C[C@@H]3C(=O)N(CCN4CCOCC4)CC(=O)N23)c1 (some centres not stated)	-9.2	-6.9	-15.5
CCNC(=O)c1ccc2c(c1)nc1n2CCN(CCc2ccccc2)C1	-150.3	i	-227.5
COc1ccc(CC(=O)Nc2cccc(-c3nc4ncccc4o3)c2)cc1OC	-25.9	-0.2	54.8*
O=C1CCN(c2ncnc3cc(-c4ccc(F)cc4)sc23)CC1	31.3*	-56.8	0.8
Cc1ccc(NC(=O)c2noc3c2CCc2sccc2-3)nc1	31.8*	-36.9	-4.6
COCCNc1ncnc2c1oc1nc(CC(C)C)c3c(c12)CCC3	-14.5	44.0*	9.8
O=C(NCCc1ccc(Cl)cc1Cl)C1COc2ccccc2O1 (configuration not stated)	-0.3	1.1	10.6
COc1ccc(NC(c2nnc(-c3ccccc3)o2)c2ccccc2F)c(OC)c1 (configuration not stated)	-2.0	-153.8	-66.2
COc1ccccc1CNc1nc(-c2nnc(-c3ccccc3)o2)nc2ccccc12	37.9*	44.3*	3.1
Cc1nc2c3ccccc3nc(NCc3ccc4c(c3)OCO4)n2n1	53.7*	13.6	0.0
SMILES	USP17 block	USP30 inh	USP28 inh
CC1=NOC(CNC(=O)Nc2cc(C)ccc2C)C1 (configuration not stated)	6.0	7.5	3.2
C=C[C@H]1C(=C)CC[C@@H]2[C@@H]1C[C@H](O)[C@@]1(O)[C@@]2(C)CC[C@@H](O)[C@@]1(C)C(=O)O	-22.8	-44.4	-9.0
COc1ccccc1NC(=O)C1=C(C)Nc2nc(SCc3ccccc3F)nn2C1c1ccccn1 (configuration not stated)	2.7	-10.8	-2.1
Cn1cccc1C(=O)N1CC[C@@H](CC(=O)O)[C@@H](CC2=NCCc3ccccc32)C1	-54.9	-98.6	-43.8
CCCCCCCCCCCC(O)CC(=O)N[C@@H](CC(C)C)C(=O)N[C@H](CCC(=O)O)C(=O)N[C@H]1C(=O)N[C@H]([C@@H](C)CC)C(=O)NC(CC(C)C)C(=O)N[C@H](CO)C(=O)N[C@@H](CC(C)C)C(=O)N[C@@H](CC(C)C)C(=O)N[C@H](CO)C(=O)N[C@@H](C(C)C)C(=O)O[C@@H]1C (some centres not stated)	51.5*	-15.5	42.8*
O=C(NCCc1ccc(Cl)cc1)c1cc([N+](=O)[O-])ccc1N1CCCC1	-6.8	-9.0	-8.1
Cc1oc(-c2ccc(Cl)cc2)cc1C(=O)Nc1ccc(C(C)(C)C)cc1	-1.1	-0.2	-6.4
N#Cc1ccccc1Cn1c(=O)n(Cc2ccco2)c(=O)c2ccccc21	53.7*	33.4*	37.9*
CN(C(=O)c1noc2c1CCc1sccc1-2)c1ccccc1F	-6.8	-4.2	-2.3
CC(=O)Nc1ccc(S(=O)(=O)Nc2cc(-c3ccccc3)nn2C)cc1	1.3	1.1	-3.6
O=C(NC1CCCC1)C(c1ccc(N2CCOCC2)cc1)N(C(=O)c1ccco1)c1ccccc1Cl (configuration not stated)	-19.2	20.5	10.6
O=C(NCc1nc(-c2ccc3c(c2)[nH]c(=O)n3C2CCCC2)no1)c1ccccc1	58.2*	-55.0	0.0
Cc1nc(-c2cc(S(=O)(=O)N3CCCCC3)c(C)n2C)sc1C	-0.2	6.6	26.7
COc1ccc(CC(=O)Nc2cc(F)c3nc(N4CCOCC4)ccc3c2)cc1	-4.4	-17.9	-17.8
CCOC(=O)Cc1c(C)nc2c(-c3ccccc3)c(C)nn2c1C	-0.7	-18.4	-0.9
O=[N+]([O-])c1ccc2[nH]cc(S(=O)(=O)Nc3ccc(Cl)cc3)c2c1	-7.4	3.6	5.1
CCOc1ccc2nc(C(=O)N3CCN(CC)CC3)cn2n1	-8.0	-23.8	-8.6
CCc1cc(C2CCCN2C(=O)C23CC4CC(CC(C4)C2)C3)on1 (configuration not stated)	5.1	14.5	-4.9
CCCCc1ccc(-c2cc(C(=O)NCCN3CCOCC3)c3cc(Br)ccc3n2)cc1	13.9	78.8*	0.1
Cc1cc2nccc(C3CCC(CNC(=O)c4cccc(S(N)(=O)=O)c4)CC3)n2n1 (configuration not stated)	-10.3	6.8	0.8
O=C(COc1ccccc1)Nc1ccc(-c2nc3cnccc3o2)c(O)c1	0.2	-16.4	-32.7
CN1CC(c2cc(=O)n3[nH]cc(-c4ccc(F)cc4)c3n2)CC1=O (configuration not stated)	-3.2	·	·
O=C(NCCN1CCOCC1)c1cc(-c2ccc(Br)cc2)nc2ccccc12	-0.1	4.0	-2.6
Cc1cccc(NC(=O)COc2cccc3ccc(N4CCC(C(N)=O)CC4)nc23)c1	33.0*	15.3	0.0
O=C(Nc1ccccn1)c1noc2c1CCc1sccc1-2	36.5*	-51.1	2.9
SMILES	USP17 block	USP30 inh	USP28 inh
CC(C)(C)C(=O)Cn1c(=O)n(Cc2ccc(C(=O)NC3CCN(Cc4ccccc4)CC3)cc2)c(=O)c2ccccc21	3.8	-72.5	2.5
Cc1nc(N2CCN(CCO)CC2)nc2c1C(=O)CC(/C=C/c1ccccc1)C2 (configuration not stated)	-17.6	-26.4	-19.1
CC(C)(C)c1ccc(NC(=O)c2ccc3c(c2)S(=O)(=O)N=C2CCCCCN23)cc1	0.1	-12.7	-4.8
COc1cc(-c2nnc(CSc3ccc(C(F)(F)F)cn3)o2)cc(OC)c1OC	26.5	38.0*	12.9
NC(N)=NCCC(=O)N1CCn2nc(-c3ccc4ccccc4c3)cc2C1	-28.0	40.1*	44.5*
c1ccc2c(c1)cnn1c(-c3ccncc3)nnc21	18.8	-2.7	-5.3
